# Laboratory results published in PubChem BioAssay AID1159580 (chemical genetic matrix, 2015).
# In all, about 5,500 compounds went through this assay and about 2,000 (36%) were called active. Another 18% or so got no clear call; they are omitted. The list shows a part of the results. A number with no mark means an inactive call. Cut-off read from the data, not from the text of the source: active = normalized growth mostly below about 0.91 (no sharp cut-off); inconclusive = no clear call, values can overlap the other calls; inactive = mostly above about 0.92.
# Assay: chemical genetic growth profiling, strain panel (AID 1159580);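 note: tested at 20 µM; growth read once vehicle control cultures reached saturation at 30 °C; 1 = growth at the plate median or of vehicle wells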
# Conditions: growth OD
compound,measurement,setting,value
CC(C(=O)O)c1ccc(N2Cc3ccccc3C2=O)cc1 (configuration not stated),normalized growth,"S. cerevisiae deletion strains, locus YKL009W, strain mrt4, stronger effect = lower value",0.998
same,normalized growth,"S. cerevisiae deletion strains, locus YKL068W, stronger effect = lower value",1
same,normalized growth,"S. cerevisiae deletion strains, locus YKL085W, strain MDH1 (second series), stronger effect = lower value",0.99
same,normalized growth,"S. cerevisiae deletion strains, locus YKL085W, strain MDH1, stronger effect = lower value",0.99
same,normalized growth,"S. cerevisiae deletion strains, locus YKL160W, strain elf1, stronger effect = lower value",0.986
same,normalized growth,"S. cerevisiae deletion strains, locus YKL190W, strain CNB1, stronger effect = lower value",1.01
same,normalized growth,"S. cerevisiae deletion strains, locus YKR001C, strain vps1, stronger effect = lower value",0.976
same,normalized growth,"S. cerevisiae deletion strains, locus YKR026C, strain gcn3, stronger effect = lower value",0.986
same,normalized growth,"S. cerevisiae deletion strains, locus YKR091W, strain srl3, stronger effect = lower value",0.983
same,normalized growth,"S. cerevisiae deletion strains, locus YLL001W, strain dnm1, stronger effect = lower value",0.96
same,normalized growth,"S. cerevisiae deletion strains, locus YLL026W, stronger effect = lower value",0.988
same,normalized growth,"S. cerevisiae deletion strains, locus YLL041C, strain sdh2, stronger effect = lower value",0.99
same,normalized growth,"S. cerevisiae deletion strains, locus YLR027C, strain aat2, stronger effect = lower value",0.985
same,normalized growth,"S. cerevisiae deletion strains, locus YLR039C, strain RIC1, stronger effect = lower value",0.994
same,normalized growth,"S. cerevisiae deletion strains, locus YLR058C, strain SHM2, stronger effect = lower value",1.01
same,normalized growth,"S. cerevisiae deletion strains, locus YLR102C, strain apc9, stronger effect = lower value",0.992
same,normalized growth,"S. cerevisiae deletion strains, locus YLR113W, strain HOG1, stronger effect = lower value",0.984
same,normalized growth,"S. cerevisiae deletion strains, locus YLR221C, strain rsa3, stronger effect = lower value",0.928
same,normalized growth,"S. cerevisiae deletion strains, locus YLR258W, strain gsy2, stronger effect = lower value",0.976
same,normalized growth,"S. cerevisiae deletion strains, locus YLR262C, strain YPT6 (second series), stronger effect = lower value",0.966
same,normalized growth,"S. cerevisiae deletion strains, locus YLR262C, strain YPT6, stronger effect = lower value",1.03
same,normalized growth,"S. cerevisiae deletion strains, locus YLR268W, strain sec22, stronger effect = lower value",0.997
same,normalized growth,"S. cerevisiae deletion strains, locus YLR320W, strain mms22, stronger effect = lower value",0.918
same,normalized growth,"S. cerevisiae deletion strains, locus YLR330W, strain CHS5, stronger effect = lower value",1.01
same,normalized growth,"S. cerevisiae deletion strains, locus YLR342W, strain FKS1 (second series), stronger effect = lower value",1.01
same,normalized growth,"S. cerevisiae deletion strains, locus YLR342W, strain FKS1, stronger effect = lower value",0.981
same,normalized growth,"S. cerevisiae deletion strains, locus YLR357W, strain rsc2, stronger effect = lower value",0.957
same,normalized growth,"S. cerevisiae deletion strains, locus YLR370C, strain arc18, stronger effect = lower value",0.974
same,normalized growth,"S. cerevisiae deletion strains, locus YLR371W, strain rom2, stronger effect = lower value",0.995
same,normalized growth,"S. cerevisiae deletion strains, locus YLR384C, strain iki3, stronger effect = lower value",0.984
same,normalized growth,"S. cerevisiae deletion strains, locus YLR418C, strain cdc73, stronger effect = lower value",0.951
same,normalized growth,"S. cerevisiae deletion strains, locus YML016C, strain PPZ1, stronger effect = lower value",1.02
same,normalized growth,"S. cerevisiae deletion strains, locus YML032C, strain rad52, stronger effect = lower value",0.975
same,normalized growth,"S. cerevisiae deletion strains, locus YML120C, strain ndi1, stronger effect = lower value",0.934
same,normalized growth,"S. cerevisiae deletion strains, locus YML124C, strain tub3, stronger effect = lower value",0.993
same,normalized growth,"S. cerevisiae deletion strains, locus YMR058W, strain fet3, stronger effect = lower value",0.984
same,normalized growth,"S. cerevisiae deletion strains, locus YMR078C, strain ctf18, stronger effect = lower value",0.995
same,normalized growth,"S. cerevisiae deletion strains, locus YMR125W, strain sto1, stronger effect = lower value",0.973
same,normalized growth,"S. cerevisiae deletion strains, locus YMR129W, stronger effect = lower value",0.986
same,normalized growth,"S. cerevisiae deletion strains, locus YMR205C, strain PFK2, stronger effect = lower value",0.98
same,normalized growth,"S. cerevisiae deletion strains, locus YMR223W, strain ubp8, stronger effect = lower value",0.98
same,normalized growth,"S. cerevisiae deletion strains, locus YMR231W, strain pep5, stronger effect = lower value",0.988
same,normalized growth,"S. cerevisiae deletion strains, locus YMR307W, strain GAS1, stronger effect = lower value",1.07
same,normalized growth,"S. cerevisiae deletion strains, locus YNL067W, strain RPL9B, stronger effect = lower value",1.01
same,normalized growth,"S. cerevisiae deletion strains, locus YNL071W, strain lat1, stronger effect = lower value",0.999
same,normalized growth,"S. cerevisiae deletion strains, locus YNL153C, strain GIM3, stronger effect = lower value",1.01
same,normalized growth,"S. cerevisiae deletion strains, locus YNL183C, strain NPR1, stronger effect = lower value",0.941
same,normalized growth,"S. cerevisiae deletion strains, locus YNL209W, strain ssb2, stronger effect = lower value",0.973
same,normalized growth,"S. cerevisiae deletion strains, locus YNL233W, strain BNI4, stronger effect = lower value",1.01
same,normalized growth,"S. cerevisiae deletion strains, locus YNL248C, strain rpa49, stronger effect = lower value",0.968
same,normalized growth,"S. cerevisiae deletion strains, locus YNL250W, strain rad50, stronger effect = lower value",1.01
same,normalized growth,"S. cerevisiae deletion strains, locus YNL271C, strain bni1, stronger effect = lower value",0.984
same,normalized growth,"S. cerevisiae deletion strains, locus YNL298W, strain CLA4, stronger effect = lower value",0.981
same,normalized growth,"S. cerevisiae deletion strains, locus YNL307C, strain MCK1, stronger effect = lower value",0.986
same,normalized growth,"S. cerevisiae deletion strains, locus YNL322C, strain KRE1 (second series), stronger effect = lower value",0.818 (active)
same,normalized growth,"S. cerevisiae deletion strains, locus YNL322C, strain KRE1, stronger effect = lower value",1.01
same,normalized growth,"S. cerevisiae deletion strains, locus YNR049C, strain mso1, stronger effect = lower value",0.987
same,normalized growth,"S. cerevisiae deletion strains, locus YNR052C, strain pop2, stronger effect = lower value",0.989
same,normalized growth,"S. cerevisiae deletion strains, locus YOL006C, strain TOP1, stronger effect = lower value",0.975
same,normalized growth,"S. cerevisiae deletion strains, locus YOL012C, strain htz1",1.17
same,normalized growth,"S. cerevisiae deletion strains, locus YOL147C, strain pex11, stronger effect = lower value",0.991
same,normalized growth,"S. cerevisiae deletion strains, locus YOR001W, strain rrp6, stronger effect = lower value",0.981
same,normalized growth,"S. cerevisiae deletion strains, locus YOR061W, strain CKA2, stronger effect = lower value",1.02
same,normalized growth,"S. cerevisiae deletion strains, locus YOR069W, strain VPS5, stronger effect = lower value",1.01
same,normalized growth,"S. cerevisiae deletion strains, locus YOR070C, strain gyp1, stronger effect = lower value",0.982
same,normalized growth,"S. cerevisiae deletion strains, locus YOR080W, strain dia2, stronger effect = lower value",0.987
same,normalized growth,"S. cerevisiae deletion strains, locus YOR083W, strain WHI5, stronger effect = lower value",0.965
same,normalized growth,"S. cerevisiae deletion strains, locus YOR106W, strain vam3, stronger effect = lower value",0.957
same,normalized growth,"S. cerevisiae deletion strains, locus YOR136W, strain idh2, stronger effect = lower value",0.991
same,normalized growth,"S. cerevisiae deletion strains, locus YOR144C, strain elg1, stronger effect = lower value",0.995
same,normalized growth,"S. cerevisiae deletion strains, locus YOR184W, strain ser1, stronger effect = lower value",0.963
same,normalized growth,"S. cerevisiae deletion strains, locus YOR231W, strain MKK1, stronger effect = lower value",0.973
same,normalized growth,"S. cerevisiae deletion strains, locus YOR265W, strain rbl2, stronger effect = lower value",0.982
same,normalized growth,"S. cerevisiae deletion strains, locus YOR270C, strain vph1, stronger effect = lower value",1.03
same,normalized growth,"S. cerevisiae deletion strains, locus YOR290C, strain snf2, stronger effect = lower value",0.917
same,normalized growth,"S. cerevisiae deletion strains, locus YOR316C, strain cot1, stronger effect = lower value",0.998
same,normalized growth,"S. cerevisiae deletion strains, locus YPL051W, strain arl3, stronger effect = lower value",0.995
same,normalized growth,"S. cerevisiae deletion strains, locus YPL078C, strain atp4, stronger effect = lower value",0.984
same,normalized growth,"S. cerevisiae deletion strains, locus YPL106C, strain sse1, stronger effect = lower value",0.984
same,normalized growth,"S. cerevisiae deletion strains, locus YPL240C, strain hsp82, stronger effect = lower value",0.99
same,normalized growth,"S. cerevisiae deletion strains, locus YPL256C, strain CLN2, stronger effect = lower value",0.984
same,normalized growth,"S. cerevisiae deletion strains, locus YPR119W, strain clb2, stronger effect = lower value",0.993
same,normalized growth,"S. cerevisiae deletion strains, locus YPR141C, strain kar3, stronger effect = lower value",1.01
same,normalized growth,"S. cerevisiae deletion strains, locus YPR163C, strain tif3, stronger effect = lower value",0.996
same,normalized growth,"S. cerevisiae deletion strains, locus YPR167C, strain met16, stronger effect = lower value",0.982
same,normalized growth,"S. cerevisiae deletion strains, strain wtn01, stronger effect = lower value",0.987
same,normalized growth,"S. cerevisiae strains, strain wild type, stronger effect = lower value",1.01
